L929 necroptosis = L929 zVAD cell death inhibition | L929 zVAD necroptosis rescue, ATP luminescence, 24 h; with zVAD 60 µM | viability rescue, % at 10 µM | 220,000 compounds, 0.38% hits | AID 1377;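 active = activation, scaled between plate controls, above about 75%, limit read from the data; inactive = activation under that limit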;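 note: 0% = zVAD with DMSO and 100% = DMSO alone without zVAD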
Efa HMGR inh = E. faecalis class II HMG-CoA reductase inhibition; purified E. faecalis HMGR, NADPH absorbance 340 nm kinetic; inhibition, % at 10 µM; 190,000 compounds, 0.41% hits;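 active = inhibition above a set limit, the median over all tested compounds plus 3 SD, cut at about 9.5% in these data; inconclusive = no clear call, values can overlap the other calls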;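 note: enzyme runs in reverse so mevalonate oxidation gives rising NADPH absorbance; 0% = complete reaction with DMSO and 100% = background rate lacking mevalonate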
m-calpain inh = inhibitors of pig calpain II. 220,000 compounds, 0.37% hits. purified calpain II, fluorogenic peptide substrate, 30 min. inhibition, % at 16 µM. AID 1236;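 active = inhibition above about 50%, limit read from the data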
ROMK mod = modulates human ROMK potassium channel activity. B-score at 10 µM. AID 1918. 130,000 compounds, 2% hits. Tet-inducible ROMK, thallium flux fluorescence; actives lie on both sides. P48048;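 active = signal ratio slope over the read window, or its plate-corrected B-score, at least 3 SD from the plate mean, either direction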;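 note: B-score of the F/F0 ratio slope over 7 to 12 s after thallium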
14-3-3 Bad inh = disrupts binding of bovine 14-3-3 zeta to phospho-Bad peptide; TR-FRET 14-3-3zeta/Dy647-pBad peptide displacement, 1 h; P63103; inhibition, % at 21.7 µM; 220,000 compounds, 0.71% hits;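 active = inhibition above about 70%, limit read from the data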;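 note: 0% = full 14-3-3 plus peptide FRET controls and 100% = background without 14-3-3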
Target sequence (P63103 whole entry, looked up): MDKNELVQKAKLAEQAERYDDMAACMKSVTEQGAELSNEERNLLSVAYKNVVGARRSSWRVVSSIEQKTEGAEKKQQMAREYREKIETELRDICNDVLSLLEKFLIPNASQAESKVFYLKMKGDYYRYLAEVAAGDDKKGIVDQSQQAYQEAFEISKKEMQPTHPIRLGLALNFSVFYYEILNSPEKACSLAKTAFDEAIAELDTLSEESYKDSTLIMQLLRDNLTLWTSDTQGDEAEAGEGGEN
TNF death inh = blocks TNF-alpha induced death of Jurkat FADD-/- cells; Jurkat FADD-/- TNF necroptosis rescue, ATP luminescence, 24 h; 0 = TNF only, 100 = no-TNF cells; activation (protection from cell death), % at 10 µM; 220,000 compounds, 0.068% hits;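 active = activation, meaning protection from cell death, of at least 50% relative to plate controls; inactive = activation below 50%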;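 note: necroptosis triggered by 40 ng/mL TNF-alpha added together with compound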
ROMK hit retest = confirmation of human ROMK potassium channel modulators; shares compounds with ROMK mod; ROMK thallium flux, fluorescence ratio; stronger effect = lower value; normalized thallium flux (F/F0 slope) at 10 µM; 3,000 compounds, 54% hits;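 active = Flux at 10 µM at least 3 SD below or above vehicle control mean in one or both replicates; inconclusive = no clear call, values can overlap the other calls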
Numbers without * were called inactive; ? = inconclusive; . = not tested or not shown. An excerpt weighted towards active compounds, which were near 3% of everything screened.

SMILES	L929 necroptosis	Efa HMGR inh	m-calpain inh	ROMK mod	14-3-3 Bad inh	TNF death inh	ROMK hit retest
CNc1ccccc1C(=O)OC	0	.	-49	.	12	-1	0.081
Cc1ccc(C)c(-c2csc(N)c2C(=O)OC(C)C)c1	0	1	21	2.7*	1	-1	0.078
CC1=C(C)Cc2c(OC(=O)c3ccccc3)ccc(OC(=O)c3ccccc3)c2C1	1	.	17	.	0	2	.
c1cc2c3c(cccc3c1)C(N1CCOCC1)=N2	4	.	22	.	8	0	.
Cc1ccc(Nc2nnns2)cc1C	1	-2	-44	-3*	-7	-1	?
Cc1cc(C)c(C)c(S(=O)(=O)N2CCN(CC(=O)Nc3ccc([N+](=O)[O-])cc3)CC2)c1C	0	-2	-1	-0.03	-5	4	.
COC(=O)c1cccc(-c2ccc(C(c3c(C)[nH][nH]c3=O)c3c(C)[nH][nH]c3=O)o2)c1	6	5	-22	-1.4	-20	-4	.
N#CCc1c(C#N)c(N)nc(N2CCN(Cc3ccc4c(c3)OCO4)CC2)c1C#N	-1	-4	-220	-5.6*	-1	-3	0.048*
c1ccc(CC2CCN(C3=Nc4cccc5cccc3c45)CC2)cc1	0	-1	-90	-4.4*	6	7	0.062*
O=c1[nH]c(CSc2nc3ccccc3[nH]2)nc2c1cnn2-c1ccccc1	9	1	-3	-3.4*	-14	3	0.053*
COc1ccc(CC(=O)Nc2ccccc2N2CCCCC2)cc1OC	0	.	14	.	-3	0	.
Cc1cc(NC(=O)c2cccc(S(=O)(=O)N3CCOCC3)c2)c2ccccc2n1	0	-4	16	.	4	0	.
CC(C)OC(=O)C[N+](C)(C)CCN1C(=O)C2C(c3ccccc3)C=CC(c3ccccc3)C2C1=O (centres undefined)	0	-7	26	-3.3*	-5	0	?
COC(=O)c1ccc(COC(=O)CCc2nc(-c3ccccc3)c(-c3ccccc3)o2)cc1	-1	1	-2	0.16	-13	1	.
Cc1ccc(-n2ncc(C(=O)Nc3cc(Cl)cc(Cl)c3)c2C2CCNCC2)cc1C	-3	1	5	-6.1*	-3	-16	0.048*
O=C(c1ccc(COCC(F)(F)F)o1)N1CCCC1	0	-12	-23	0.13	-10	-1	.
CC1=C/C(=C\C=C(C#N)C#N)N(C)c2ccccc21	0	.	27	-4*	29	-11	0.041*
CC(=O)NCC(=O)OC(C)C(=O)Nc1ccc(C(C)=O)cc1 (centres undefined)	0	-8	-11	.	-15	0	0.075
CC(C)n1c(=O)[nH]c2ccccc21	-1	-4	-15	.	2	0	.
Cc1nn(-c2ccccc2)nc1C(=O)Nc1nnc(C(F)(F)F)s1	2	.	-5	.	-1	1	.
O=C(O)c1sccc1Oc1ccc(F)cc1[N+](=O)[O-]	1	-2	-9	.	-2	-1	.
COc1ccccc1CNC(=O)C/C(C)=N/NC(=O)Cc1ccc(OC)c(OC)c1	.	6	21	1.2	-6	2	.
c1ccc(-n2cnc3cc(NCc4ccco4)ccc32)cc1	72	-8	8	3.3*	2	-3	?
CC(=O)c1ccc(Sc2nnc(C)s2)c([N+](=O)[O-])c1	-2	0	12	0.78	-4	-6	.
CCOC(=O)C1CCCN(c2nc3ccccc3nc2C(C#N)C(=O)OC(C)COC)C1 (centres undefined)	-1	-1	-2	-0.14	2	1	0.071
O=C(O)c1ccc(N/N=C/C2=C(N3CCOCC3)C(=C\c3ccccc3)/CC2)cc1	1	.	17	.	-2	-4	0.045*
Oc1c(Br)cc(Br)cc1C=NCc1ccccc1	3	-2	-10	3.9*	33	-1	?
CS(=O)(=O)NCCSc1cc(C(F)(F)F)nc2ccccc12	1	.	5	0.28	5	-1	.
CCN1CCN(C(c2nnnn2Cc2ccc3c(c2)OCO3)C(C)C)CC1 (centres undefined)	-1	-4	-15	.	17	0	.

High-throughput results (PubChem)
